Assay outcomes as filed in PubChem BioAssay.
FAK blocker = FAK kinase inhibitors, primary screen, biochemical; Focal adhesion kinase 1 (Homo sapiens), Q05397; inhibition, %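 (tested at 7 µM)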; biochemical FAK kinase activity assay; hit rate 0.84% among 97,000; in the data active = inhibition above about 19%
S1P2 antag = human S1P2 receptor antagonists, primary screen, cell-based; Sphingosine 1-phosphate receptor 2 (Homo sapiens), O95136; cell-based S1P2 antagonist assay, inhibition at 5 uM; inhibition, % at 5 µM; hit rate 0.21% among 97,000; AID 736, 2007; in the data active = inhibition above about 45%;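 note: CRE beta-lactamase reporter cells expressing human S1P2 stimulated with S1P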
sdo1 growth = growth rescue of sdo1-depleted yeast, primary screen, S. cerevisiae, bone marrow failure model | S. cerevisiae sdo1-depleted JHY4D growth rescue, OD600 30 h; stronger effect = higher value; pdr5 snq2 efflux-pump mutant strain | z-score at 10 µM | hit rate 0.21% among 140,000 | AID 817, 2007;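 active = z-score above 3 at both the 24 hr and the 30 hr optical density reads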
S1P2 agonist = S1P2 receptor agonists, primary screen, cell-based; Sphingosine 1-phosphate receptor 2 (Homo sapiens), O95136; S1P2-expressing cell line, agonist reporter read-out; hit rate 0.46% among 97,000; activation, % at 4.5 µM; AID 729, 2007; in the data active = activation above about 16%
GALR2 agonist = GALR2 receptor agonists, primary screen, cell-based; Galanin receptor type 2 (Homo sapiens), O43603; GALR2-expressing cells, agonist activation read-out; activation, % (no concentration beside the values); hit rate 0.48% among 140,000; AID 803, 2007; in the data active = activation above about 5%, passing the limit was not always enough
Target sequence (O43603 whole entry, looked up): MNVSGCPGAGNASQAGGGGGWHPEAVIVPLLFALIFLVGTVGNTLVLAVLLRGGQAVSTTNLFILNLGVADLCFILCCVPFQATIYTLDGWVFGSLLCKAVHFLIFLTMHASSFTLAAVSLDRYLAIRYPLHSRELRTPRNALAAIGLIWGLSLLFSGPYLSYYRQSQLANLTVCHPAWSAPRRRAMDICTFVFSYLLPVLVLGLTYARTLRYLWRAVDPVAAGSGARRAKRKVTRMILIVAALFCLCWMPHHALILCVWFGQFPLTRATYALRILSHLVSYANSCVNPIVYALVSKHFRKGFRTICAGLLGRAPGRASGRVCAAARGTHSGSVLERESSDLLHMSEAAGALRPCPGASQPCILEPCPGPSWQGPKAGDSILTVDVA
GALR2 blocker = GALR2 antagonists in receptor-expressing cells, primary screen. Galanin receptor type 2 (Homo sapiens), O43603. antagonist mode. inhibition, % at 4 µM. hit rate 0.39% among 140,000. AID 828, 2007; in the data active = inhibition above about 27%;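 note: cells stimulated with galanin 1-16 at roughly its EC80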
sdo1 rescue conf = SDO1-depleted yeast growth rescue, concentration-response, diseases of bone marrow failure, JHY4D, OD600 | shares compounds with sdo1 growth | S. cerevisiae JHY4D (SDO1-depleted) growth rescue, 30 h; stronger effect = higher value; efflux-deficient strain, SNQ2 and PDR5 mutated | OD recovery (test concentration not listed) | hit rate 44% among 440 | AID 949, 2007;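 active = yeast growth recovered at 30 hours, either rising with dose fitted slope above 0.001 or with average optical density gain above 0.07, some results past the limit were not filed as active; inactive = growth falling with dose or no effect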
A number is an active result; – = inactive; · = no result shown. Shown are actives, neighbours in structure and some others; about 1.9% of the full set was active somewhere.

SMILES	FAK blocker	S1P2 antag	sdo1 growth	S1P2 agonist	GALR2 agonist	GALR2 blocker	sdo1 rescue conf
COc1cccc(NC(=O)N(Cc2cc3cc(C)cc(C)c3[nH]c2=O)CC2COCCO2)c1 (stereo not given)	–	–	–	–	–	–	·
O=C1OC(C(=O)O)Cc2ccccc21 (stereo not given)	–	–	–	–	–	–	·
CCOC(=O)C1=C(O)/C(=C\c2ccc(CNS(=O)(=O)c3ccc(Br)cc3)o2)N=C1C	·	·	–	·	–	–	·
CC12CCC(C(=O)N(NC(=O)c3cccnc3)C1=O)C2(C)C (stereo not given)	·	·	6.2	·	–	–	–
CCC(C)(C)NC(=O)CN(Cc1ccc2c(c1)OCO2)C(=O)CCC(=O)Nc1ccccn1	–	–	–	–	–	–	·
Cc1ccc(C2CC(c3ccccc3)=NN2C(=S)Nc2ccccc2)o1 (stereo not given)	–	–	–	–	–	–	·
COC(=O)C(Cc1ccc(OC(=O)c2ccc(C)cc2)cc1)N1Cc2ccccc2C1=O (stereo not given)	–	–	–	–	–	–	·
COc1cccc(C(=O)Nc2ccc(NC(=O)C3CC3)cn2)c1	–	–	–	–	–	–	0.084
O=C1CSC(c2ccccn2)N1c1ccccc1 (stereo not given)	–	–	4.1	–	–	–	0.08
O=C(CN(c1ccccc1)S(=O)(=O)c1ccccc1[N+](=O)[O-])NN=C1CCCCCCC1	–	–	–	–	–	–	·
O=C(Nc1ccccc1)C1CC(=O)N(C2CCCCC2)C1 (stereo not given)	–	–	4.1	–	–	–	–
CCOC(=O)/C=C1\SCC(=O)N1CC(=O)NC12CC3CC(CC(C3)C1)C2	–	–	14	–	–	–	0.084
O=C(CCCOc1ccccc1)N1CCN(c2ccccc2)CC1	–	–	8.8	–	–	–	0.099
O=S(=O)(N/N=C\c1ccc2c(c1)OCO2)c1ccc(Cl)cc1	–	–	–	–	–	–	·
Nc1nc(NC(=O)c2ccco2)nn1-c1ccccc1	·	·	3.1	·	–	–	–
Brc1ccc(C2=NC(Cc3ccccc3)CO2)cc1 (stereo not given)	·	·	–	·	–	–	·
COc1ccc(S(=O)(=O)N2CCCC(C(=O)O)C2)cc1 (stereo not given)	–	–	–	–	–	–	–
C=C(C)C1CC=C(C)/C(=N\NC(=O)CNc2cccc3ccccc23)C1 (stereo not given)	·	·	–	·	–	–	·
O=C(COc1cccc(Cl)c1)Nc1ccc2c(c1)CCC2	·	·	–	·	–	–	·
Cc1ccc(OCc2nnnn2-c2ccccc2)cc1	·	·	–	·	–	–	·
COc1ccc(NC(=O)CCC(=O)Nc2nnc(C(F)(F)F)s2)c(OC)c1	–	–	–	–	–	–	·
Cc1nn(C)c(C)c1S(=O)(=O)N1CCCC(C(=O)NC2CCCCCC2)C1 (stereo not given)	·	·	–	·	–	–	0.083
CCOc1ccc(/C=N/NC(=O)c2cc(-c3ccco3)nc3ccccc23)cc1	·	·	–	·	–	–	·
O=C(CCN1C(=O)c2ccccc2C1=O)Nc1ccc2c(c1)OCCO2	–	–	–	–	–	–	0.076
CC(CCc1ccccc1)NC(=O)CSc1nc(N)cc(N)n1 (stereo not given)	–	–	13	–	–	–	0.11
SMILES	FAK blocker	S1P2 antag	sdo1 growth	S1P2 agonist	GALR2 agonist	GALR2 blocker	sdo1 rescue conf
Cc1[nH]c2ccccc2c1C(=O)CN1CCN(C2CCCCC2)CC1	–	–	9.1	–	–	–	–
Cc1cc(C(=O)O)c(CSCc2cc(C(=O)O)oc2C)o1	–	–	–	–	–	–	·
COc1cc(OC)c(-c2c3cc(O)c(=O)cc-3oc3cc(O)c(O)cc23)cc1OC	·	·	3.8	·	–	–	–
COc1cccc(C(=O)Nc2cccc(-c3nnc(-c4ccco4)o3)c2)c1	–	–	4.7	–	–	–	–
CC(NC(=O)c1sc2ccccc2c1Cl)C1CCCO1 (stereo not given)	·	·	4	·	–	–	–
CCOC(=O)c1sc(NC(=O)CSc2nnnn2-c2ccc(C)c(C)c2)nc1C	–	–	–	–	–	–	0.1
O=C(c1ccccc1)c1ccc(OCC(O)CN2CCCCC2)cc1 (stereo not given)	–	–	–	–	–	–	·
COc1ccc(-c2nc3nc(C)cc(C)n3n2)cc1	–	–	13	–	–	–	–
CC(C)NC(=O)CSc1nc(N)c(NC(=O)c2ccccc2F)c(=O)[nH]1	·	·	–	·	–	–	·
Cc1cc(C(=O)CN2C(=O)NC3(CCCCC3C)C2=O)c(C)n1Cc1cccs1 (stereo not given)	·	·	–	·	–	–	·
O=S(=O)(O)c1nc2ccccc2n1CCOc1ccccc1	–	–	8.3	–	–	–	–
Clc1ccc2[nH]c3c(NCCCN4CCOCC4)ncnc3c2c1	–	–	–	–	–	–	·
COc1ccc(C2=NOC(C(=O)Nc3cccnc3)C2)cc1 (stereo not given)	–	–	3.5	–	–	–	–
CCCCOc1ccc(C(=O)N/N=C/c2ccc(OCCN3CCCCC3)c(OC)c2)cc1	·	·	9	·	–	–	0.11
Nc1c(CO)nnn1-c1ccccc1	·	·	–	·	–	–	·
COC(=O)C(C)N(C(=O)c1cccc(Cl)c1)c1c(C)cccc1C (stereo not given)	–	–	5.6	–	–	–	–
N#CC(C(=O)C1CCCCC1)c1nc2ccccc2[nH]1 (stereo not given)	–	–	8.8	–	–	–	–
Cc1nc2ccccc2n1/N=C/c1cccnc1	–	–	–	–	–	–	·
O=C(/C(=C(\[O-])c1ccccc1)[n+]1ccc2ccccc2c1)c1ccccc1	·	·	7.9	·	–	–	–
O=C(O)COCc1nc2ccccc2[nH]1	–	–	–	–	–	–	·
Cc1ccc2cc(C#N)c(SCC(=O)Nc3ccc4sc(C)nc4c3)nc2c1	–	–	–	–	–	–	0.1
N#Cc1c(C(F)(F)F)cc(-c2ccccc2)nc1SCC(=O)Nc1sc2c(c1C#N)CCC2	–	–	–	–	–	–	0.093
C=CCn1c(SCC(=O)NC2CCS(=O)(=O)C2)nc2scc(C3CC3)c2c1=O (stereo not given)	–	–	–	–	–	–	·
CC(C)c1ccccc1NC(=O)COC(=O)Cc1ccsc1	·	·	–	·	–	–	·
Cc1cc(NC(=O)c2noc3c2CCc2ccccc2-3)n(-c2ccccc2)n1	·	·	9.6	·	–	–	0.083
S=C(Nc1ccccc1)Nc1nc2ccccc2n1CCOc1ccc(Br)cc1	·	·	7.6	·	–	–	0.089
CC(C)[C@@H]1NC(=O)c2cc([N+](=O)[O-])cc(F)c2NCCC[C@@H](C(N)=O)NC(=O)[C@H](CO)NC1=O	·	·	–	·	–	–	·
Nc1ccc(-n2nncc2-c2ccc(Cl)cc2)cc1	–	–	13	–	–	–	–
O=C(NCCNC(=O)c1ccco1)c1cccc(F)c1	·	·	–	·	–	–	·
